# STK33 kin inh: human STK33 kinase inhibition; Q9BYT3; ADP-Glo luminescence, MBP substrate; inhibition, % at 12.5 µM; actives 0.44% (n = 27,000); in the data active = inhibition above about 20%; inconclusive = no clear call, values can overlap the other calls
# Target sequence (Q9BYT3 whole entry, looked up): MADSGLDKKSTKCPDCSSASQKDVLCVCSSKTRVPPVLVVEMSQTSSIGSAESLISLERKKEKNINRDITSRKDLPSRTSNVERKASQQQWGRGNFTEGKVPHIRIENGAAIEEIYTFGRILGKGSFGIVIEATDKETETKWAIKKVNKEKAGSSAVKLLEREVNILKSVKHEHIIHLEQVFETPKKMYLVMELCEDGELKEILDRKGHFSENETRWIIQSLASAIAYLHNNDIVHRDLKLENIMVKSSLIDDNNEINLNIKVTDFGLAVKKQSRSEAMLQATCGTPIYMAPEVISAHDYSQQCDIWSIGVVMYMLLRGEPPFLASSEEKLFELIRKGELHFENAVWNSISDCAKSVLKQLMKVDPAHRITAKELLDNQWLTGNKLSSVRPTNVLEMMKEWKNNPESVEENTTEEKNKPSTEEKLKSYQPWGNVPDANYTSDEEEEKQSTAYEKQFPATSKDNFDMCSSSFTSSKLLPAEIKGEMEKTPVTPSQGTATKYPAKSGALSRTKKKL
# PD-1 reverse act: reversal of PD-1 mediated T-cell inhibition; 29,000 tested, under 10 active; AID 2316; primary human CD4 T cells, PD-L1 beads, CellTiter-Glo 96 h; activation, % (no concentration beside the values); call rule not given here;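 note: 0% = median vehicle wells and 100% = positive control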
# NOMO-1 viab: STK33 inhibitor candidate reducing NOMO-1 cell viability. NOMO-1 AML viability, CellTiter-Glo luminescence, 72 h. inhibition, % (test concentration not listed). AID 2330. actives 7.5% (n = 37,000); in the data active = inhibition above about 80%; inconclusive = no clear call, values can overlap the other calls
# Active calls of the source: *; ? = inconclusive; . = no result shown; ! = a repeat was not active. The sample as a whole holds a higher share of hits than the screen did.
SMILES,STK33 kin inh,PD-1 reverse act,NOMO-1 viab
CC(NC(=O)COc1ccc(Cl)cc1Cl)C(=O)O (stereo not drawn),-3,.,-2
C[C@H](CO)N1C[C@H](C)[C@@H](CN(C)Cc2ccc(Oc3ccccc3)cc2)Oc2c(NC(=O)c3cnccn3)cccc2C1=O,.,-7,106*
Cc1ccccc1N(CC(=O)O)S(=O)(=O)c1ccc(Cl)cc1,-1,.,2
COc1cccc(NC(=O)Cn2cc(C(=O)C(C)(C)C)c3ccccc32)c1,-6,-1,16
Cn1c(=O)c(Nc2ccccc2)c2c3c(cccc31)C(=O)c1ccccc1-2,.,1,16
Cc1ccc(C)c(NC(=O)CN(c2ccc(F)c(Cl)c2)S(C)(=O)=O)c1,2,0,28
Cc1ccc(OCC(=O)Nc2ccc3oc(-c4cccc(F)c4)nc3c2)c(C)c1,2,.,5
O=C(/C=C/Sc1ccccn1)c1ccccc1,.,-3,114*
CC(C)(C)c1ccc(-c2cc3ccccn3c2)cc1,.,1,104*
Cc1ccc(S(=O)(=O)N(C)CC(=O)Nc2ccc(C(F)(F)F)cc2)cc1,-1,1,6
CC1(C)CC[C@]2(C(=O)O)CC[C@]3(C)C(=CCC4[C@@]5(C)CC[C@H](O[C@@H]6OC[C@H](O)[C@H](O)[C@H]6O)[C@@](C)(CO)C5CC[C@]43C)C2C1 (stereo partly drawn),-8,-8,120*
O=c1cc(-c2ccccc2)nc2nc(NCc3cccc([N+](=O)[O-])c3)[nH]n12,5,2,25
C[C@@H]1CN([C@H](C)CO)C(=O)c2cc(NC(=O)Nc3ccc(C(F)(F)F)cc3)ccc2O[C@@H]1CN(C)Cc1ccc(C(=O)Nc2ccccc2N)cc1,.,-2,102*
COc1ccc(C(C)C)cc1S(=O)(=O)Nc1cccc(C(=O)O)c1,-3,1,-6
O=c1c2ccccc2c(C=Nc2cccc(C(F)(F)F)c2)c(O)n1-c1ccccc1,.,-1,106*
COc1cccc([C@H]2C(C#N)=C(N)C(C#N)(C#N)C3=CCC(C)C[C@@H]32)c1 (stereo partly drawn),.,-3,127*
CSc1ccc(S(=O)(=O)N(CC(=O)O)c2ccc(C)cc2)cc1,0,.,.
CCn1c(SCC(=O)N2c3ccccc3CCc3ccccc32)nnc1-c1ccco1,2,-2,2
C[C@@H]1CN([C@H](C)CO)C(=O)c2cc(NC(=O)Nc3ccccc3)ccc2O[C@H]1CN(C)Cc1ccc(C(F)(F)F)cc1,3,-9,99*
C[C@H](CO)N1C[C@H](C)[C@H](CN(C)CC2CCCCC2)Oc2c(NC(=O)CCCCCC(=O)Nc3ccccc3N)cccc2C1=O,.,1,63
COc1cc(OC)c2ccc(=O)oc2c1CC(O)C(C)(C)OC (stereo not drawn),-2,0,15
C[C@@H]1CCCCO[C@@H](CN(C)Cc2ccc(C(=O)Nc3ccccc3N)cc2)[C@@H](C)CN([C@H](C)CO)C(=O)c2cc(NC(=O)Nc3ccccc3)ccc2O1,.,1,?
C[C@H]1CN([C@@H](C)CO)C(=O)c2cc(NC(=O)C3CCCCC3)ccc2O[C@H]1CN(C)Cc1ccc(C(=O)Nc2ccccc2N)cc1,.,-4,110*
Cc1ccc(C)c(OCCNS(=O)(=O)c2cc([N+](=O)[O-])ccc2C)c1,-4,-1,7
c1ccc(NC2CCCCC2)nc1,.,2,4
SMILES,STK33 kin inh,PD-1 reverse act,NOMO-1 viab
C[C@H](CO)N1C[C@H](C)[C@H](CN(C)S(=O)(=O)c2ccc(Cl)cc2)Oc2ccc(NC(=O)Nc3ccc(C(F)(F)F)cc3)cc2C1=O,1,0,63
O=C(CC1(O)C(=O)N(Cc2ccc(Cl)c(Cl)c2)c2ccccc21)c1cccc([N+](=O)[O-])c1 (stereo not drawn),2,-6,108*
NS(=O)(=O)c1ccc(NC(=S)NCCN2CCOCC2)cc1,-3,1,3
CN(C)C(=O)C(CCN1CCC(O)(c2ccc(Cl)cc2)CC1)(c1ccccc1)c1ccccc1,0,1,138*!
CCOC(=O)c1ccc(NC(=O)Cn2cc(C#N)c3ccccc32)cc1,1,.,29
N#Cc1ccc(NC(=O)CSc2ccc([N+](=O)[O-])cn2)cc1,-3,0,20
COc1ccc(C#Cc2ccc3c(c2)[C@]2(C(=O)N3)[C@H](c3ccccc3OCCO)N3[C@H](c4ccccc4)[C@H](c4ccccc4)OC(=O)[C@H]3[C@@H]2C(=O)N2CCN(c3ncccn3)CC2)cc1,10,.,.
Cc1ccc(S(=O)(=O)Nc2ccc3c(c2)C(=O)N([C@H](C)CO)C[C@@H](C)[C@H](CN(C)Cc2ccc(C(F)(F)F)cc2)O3)cc1,-1,1,10
O=C(Nc1ccc(NC(=O)c2ccccc2O)cc1)c1ccc(Cl)cc1,7,3,-17
C[C@H](CO)N1C[C@H](C)[C@H](CN(C)Cc2ccncc2)Oc2ccc(NC(=O)CCCCCC(=O)Nc3ccccc3N)cc2CC1=O,.,0,49
C=C(C(=O)O[C@@H]1O[C@H](CO)[C@@H](O)[C@H](O)[C@H]1O)[C@@H]1CC[C@@]2(C)C[C@H](O)C[C@@](C)(O)C2C1 (stereo partly drawn),-4,.,.
C=C1C(=O)O[C@@H]2/C=C(/C)[C@@H]3C/C=C(/C[C@@H](OC(=O)/C(=C/CO)CO)[C@@H]12)C[C@@](O)(C(C)C)C(=O)O3,-4,-10,107*
C[C@@H]1CN([C@H](C)CO)C(=O)Cc2cc(NS(=O)(=O)c3ccc(Cl)cc3)ccc2O[C@@H]1CN(C)Cc1ccc(Cl)c(Cl)c1,2,-3,117*
COc1ccc(C[C@H](N)C(=O)N[C@H]2[C@@H](O)[C@H](n3cnc4c(N(C)C)ncnc43)O[C@@H]2CO)cc1,-16,.,120*

# Screening results deposited in PubChem BioAssay by Broad Institute.
